What was measured:
Format in all cases: functional
Plasmodium falciparum [1] = experiment: GSK_TCMDC: Inhibition of Plasmodium falciparum 3D7 in whole red blood cells, using parasite LDH activity as an index of growth. Test compounds present at 2uM
Plasmodium falciparum [2] = experiment: GSK_TCMDC: Inhibition of Plasmodium falciparum Dd2 in whole red blood cells, using parasite LDH activity as an index of growth. Test compounds present at 2uM
HepG2 = experiment: GSK_TCMDC: Percent inhibition of human HepG2 cell line. Test compounds present at 10uM.

SMILES: CC(=O)N1N=C(c2cccs2)Sc2c1nc(-c1ccc(Cl)cc1)n2C(C)=O
- Inhibition (Plasmodium falciparum [1]): 99%
- Inhibition (Plasmodium falciparum [2]): 93%
- Inhibition (HepG2): 3%

SMILES: COc1cccc2c(NN=Cc3ccccc3F)ccnc12
- Inhibition (Plasmodium falciparum [1]): 96%
- Inhibition (Plasmodium falciparum [2]): 37%
- Inhibition (HepG2): 6%

SMILES: CC(=O)Nc1ccc(OCCN(Cc2ccccc2C(F)(F)F)c2ccc(C#N)c(C(F)(F)F)c2)cc1
- Inhibition (Plasmodium falciparum [1]): 100%
- Inhibition (Plasmodium falciparum [2]): 81%
- Inhibition (HepG2): 8%

SMILES: O=C(NCCCN1CCN(c2cccc(Cl)c2)CC1)c1ccc(-c2nc3cc(Cl)c(Cl)cc3[nH]2)c(F)c1
- Inhibition (Plasmodium falciparum [1]): 100%
- Inhibition (Plasmodium falciparum [2]): 72%
- Inhibition (HepG2): 3%

SMILES: CCC(C)c1ccc(NC(=O)Nc2ccnc3ccccc23)cc1.Cl (stereo unspecified)
- Inhibition (Plasmodium falciparum [1]): 98%
- Inhibition (Plasmodium falciparum [2]): 42%
- Inhibition (HepG2): 27%

SMILES: CCOc1cc(/C=N/Nc2nc3ccccc3[nH]2)ccc1OCc1ccc([N+](=O)[O-])cc1
- Inhibition (Plasmodium falciparum [1]): 100%
- Inhibition (Plasmodium falciparum [2]): 1%
- Inhibition (HepG2): 2%

SMILES: O=S(=O)(ON=C1CCc2ccccc21)c1ccc(Cl)cc1
- Inhibition (Plasmodium falciparum [1]): 100%
- Inhibition (Plasmodium falciparum [2]): 79%
- Inhibition (HepG2): 0%

SMILES: COc1cc2ccccc2cc1CCNCCCCNCCc1cc2ccccc2cc1OC.CS(=O)(=O)O
- Inhibition (Plasmodium falciparum [1]): 99%
- Inhibition (Plasmodium falciparum [2]): 38%
- Inhibition (HepG2): 100%

SMILES: CCOc1cc(C)ccc1N(C1CCN(CCCCNC(=O)c2ccc(-c3ccc(C(F)(F)F)cc3)cc2)CC1)S(=O)(=O)c1ccccc1
- Inhibition (Plasmodium falciparum [1]): 88%
- Inhibition (Plasmodium falciparum [2]): 85%
- Inhibition (HepG2): 14%

SMILES: Cn1cncc1CCN(Cc1ccc(-c2ccc(C(F)(F)F)cc2)cc1)C(=O)Cn1c(CCc2cccc(F)c2F)cc(=O)c2cccnc21
- Inhibition (Plasmodium falciparum [1]): 100%
- Inhibition (Plasmodium falciparum [2]): 97%
- Inhibition (HepG2): 44%

SMILES: NCc1ccc(CNCc2ccc(-c3ccc(-c4nc5cc(F)ccc5[nH]4)cc3)cc2)cc1.O=C(O)C(F)(F)F
- Inhibition (Plasmodium falciparum [1]): 100%
- Inhibition (Plasmodium falciparum [2]): 99%
- Inhibition (HepG2): 12%

SMILES: O=C(NCc1ccccc1)Nc1ccc(-c2ccc(-c3nc4cc(C(F)(F)F)ccc4[nH]3)cc2)cc1
- Inhibition (Plasmodium falciparum [1]): 99%
- Inhibition (Plasmodium falciparum [2]): 23%
- Inhibition (HepG2): 40%
